Inconclusive results are not listed. Calls of active or inactive are those of the source. Unless noted, the call rests on the fitted dose curve; in most records, active means well fitted curve in the direction sought with a large enough effect; inconclusive means small, poorly fitted or top-dose-only effect, or another doubt; inactive means no such curve, though single readings can be large; an effect the other way counts as inactive or inconclusive.
Tests used:
[1] = AP1 Signaling Pathway (AID 357; active means well fitted curve in either direction with a large enough effect, not every such curve was filed as active;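 further: ME-180 reporter cells stimulated with EGF at its EC50 level; on the % scale 0 is the no-effect control and ±100 the full control effect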); conditions: ME-180 AP-1-bla reporter, EGF-induced, beta-lactamase ratio, 5 h; at 38 µM (top of the series)
Outline: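 Modulation of EGF-driven AP-1 transcription was assessed with a beta-lactamase reporter in ME-180 cells. Compound and EC50 EGF were co-incubated 5 hours at 37 °C before 2.5-hour CCF4 loading at room temperature and dual-emission reading.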

[2] = NFAT Signaling Pathway (AID 444; active means well fitted curve in either direction with a large enough effect, not every such curve was filed as active;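 further: carbachol stimulus at about its EC50 of 1 µM final; on the % scale 0 is the no-effect control and ±100 the full control effect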); conditions: Jurkat NFAT-bla M1, carbachol, beta-lactamase ratio, 5 h; at 38 µM (top of the series)
Outline: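 Jurkat cells carrying an NFAT-driven β-lactamase reporter and co-transfected muscarinic M1 receptor were treated with compound plus carbachol (1 uM final, an EC50 level) for 5 h at 37 °C. CCF4 loading followed for 1 h at RT; 460/530 nm ratio gave %activity.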

[3] = Stat Signaling Pathway (AID 446; active means well fitted curve in either direction with a large enough effect, not every such curve was filed as active;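 further: ME-180 cervical cancer cells given 40 pM IL-6 alongside compound; SIE-controlled beta-lactamase reporter measured as 460/530 nm FRET emission ratio; on the % scale 0 is the no-effect control and ±100 the full control effect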); conditions: ME-180 (cervical carcinoma) SIE beta-lactamase reporter, IL-6 stimulated, 5 h; at 38 µM (top of the series)
Outline: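 Overnight-plated ME-180 cells bearing a STAT Inducible Element beta-lactamase reporter; 5 h co-exposure to compound and 40 pM IL-6; values normalized to 300 pM IL-6 and 125 nM JAK inhibitor controls.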

[4] = target: Glucocorticoid receptor (Homo sapiens) (UniProt P04150); experiment: GR-GFP Redistribution (AID 450;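 active means compounds whose dose series gives a full or clear partial fitted curve of increased nuclear translocation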; further: potency means the concentration at half of the fitted maximal effect); conditions: U2OS GR-GFP nuclear translocation, laser cytometry, 2 h
Glucocorticoid receptor (Homo sapiens), sequence (P04150 whole entry, looked up, the tested form may be a part): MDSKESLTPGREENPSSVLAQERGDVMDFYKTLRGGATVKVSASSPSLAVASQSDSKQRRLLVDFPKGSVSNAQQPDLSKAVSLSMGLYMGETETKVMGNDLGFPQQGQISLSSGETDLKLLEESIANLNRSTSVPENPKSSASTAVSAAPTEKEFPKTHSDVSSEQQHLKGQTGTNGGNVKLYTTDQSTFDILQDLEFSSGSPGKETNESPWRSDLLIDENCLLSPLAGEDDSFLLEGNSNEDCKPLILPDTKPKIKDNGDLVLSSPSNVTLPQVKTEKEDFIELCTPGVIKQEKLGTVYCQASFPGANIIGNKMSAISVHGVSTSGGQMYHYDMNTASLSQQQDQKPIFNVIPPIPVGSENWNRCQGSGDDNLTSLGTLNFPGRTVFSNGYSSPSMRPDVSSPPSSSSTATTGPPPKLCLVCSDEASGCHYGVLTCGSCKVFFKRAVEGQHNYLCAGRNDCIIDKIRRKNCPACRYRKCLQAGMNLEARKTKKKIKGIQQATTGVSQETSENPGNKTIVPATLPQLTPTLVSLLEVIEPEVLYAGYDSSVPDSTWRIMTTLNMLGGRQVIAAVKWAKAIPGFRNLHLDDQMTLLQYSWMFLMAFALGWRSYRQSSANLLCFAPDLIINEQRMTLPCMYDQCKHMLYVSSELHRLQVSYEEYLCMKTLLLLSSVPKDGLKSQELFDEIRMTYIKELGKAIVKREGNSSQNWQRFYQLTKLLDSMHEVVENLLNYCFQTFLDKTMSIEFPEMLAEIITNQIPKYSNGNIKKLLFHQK

[5] = target: Glucocorticoid receptor (Homo sapiens) (UniProt P04150); experiment: GR-EFC Redistribution (AID 451; calls by dose curve; further: potency means the concentration at half of the fitted maximal effect); conditions: CHO-K1 GR-EFC translocation, beta-gal luminescence, 2 h
Outline: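 CHO-K1 cells stably expressing nuclear-localized β-gal enzyme acceptor and GR fused C-terminally to the enzyme donor fragment; ligand-driven nuclear translocation restores β-gal by complementation. Compounds titrated up to 46 uM final, 2 h at 37 °C; luminescence read.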

[6] = target: Mitogen-activated protein kinase 10 (Mus musculus) (UniProt Q61831); experiment: JNK3 AlphaScreen Assay (AID 530; active means well fitted curve in either direction with a large enough effect, not every such curve was filed as active;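 further: kinase came from lysate of stimulated human HepG2 cells; signal reports phosphorylation of biotinylated GST-cJun 1-79 at Ser73 with 10 µM ATP; on the % scale 0 is the no-effect control and ±100 the full control effect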); conditions: JNK3 lysate, c-Jun phosphorylation; series mostly up to 57.1 µM
Outline: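 Phosphorylation of biotinylated GST-cJun(1-79) at Ser73 is measured by AlphaScreen proximity luminescence. Enzyme is JNK3 in HepG2 lysates activated with interleukin-1beta and tumor necrosis factor alpha; ATP is 10 uM final.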

[7] = target: 3',5'-cyclic-AMP phosphodiesterase 4B (Homo sapiens) (UniProt Q07343); experiment: qHTS Assay for Inhibitors of PDE-IV (AID 607; active means well fitted activation curve with a large enough effect in the main read-out, with a control signal flat, not every such curve was filed as active; further: % of control where 0% means no effect); conditions: HEK293 ACTOne CNG channel cells, membrane potential fluorescence; series mostly up to 22.9 µM
3',5'-cyclic-AMP phosphodiesterase 4B (Homo sapiens), sequence (Q07343 whole entry, looked up): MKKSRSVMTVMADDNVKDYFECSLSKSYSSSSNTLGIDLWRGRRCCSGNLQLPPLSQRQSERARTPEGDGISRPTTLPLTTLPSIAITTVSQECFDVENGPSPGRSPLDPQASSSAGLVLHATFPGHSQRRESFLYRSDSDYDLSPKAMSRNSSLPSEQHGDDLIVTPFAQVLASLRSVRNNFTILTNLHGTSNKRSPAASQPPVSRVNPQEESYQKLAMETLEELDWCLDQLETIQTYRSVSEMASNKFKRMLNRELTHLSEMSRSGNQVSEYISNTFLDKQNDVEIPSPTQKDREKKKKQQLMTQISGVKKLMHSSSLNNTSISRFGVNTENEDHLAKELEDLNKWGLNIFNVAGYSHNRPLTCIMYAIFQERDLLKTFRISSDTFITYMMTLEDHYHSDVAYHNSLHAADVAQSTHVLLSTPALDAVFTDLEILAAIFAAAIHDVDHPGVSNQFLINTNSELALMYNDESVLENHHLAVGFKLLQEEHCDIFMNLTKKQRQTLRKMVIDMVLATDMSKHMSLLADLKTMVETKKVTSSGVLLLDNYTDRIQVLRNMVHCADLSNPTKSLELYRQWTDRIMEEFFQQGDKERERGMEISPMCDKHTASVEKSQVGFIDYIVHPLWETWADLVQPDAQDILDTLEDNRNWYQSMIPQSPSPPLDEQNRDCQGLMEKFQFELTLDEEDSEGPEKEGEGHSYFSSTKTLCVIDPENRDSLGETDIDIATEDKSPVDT
Outline: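 Live HEK293 cells with a modified cyclic nucleotide-gated (CNG) channel report intracellular cAMP via membrane-potential dye fluorescence (ex 535/em 590 nm). Endogenous PDE-IV was targeted. Compounds were tested at up to 22.9 uM final; RO 20-1724 100 uM served as control.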

[8] = target: Guanine nucleotide-binding protein G(i) subunit alpha-1 (Homo sapiens) (UniProt P63096); experiment: qHTS Assay for Inhibitors of RGS12 GoLoco Motif Activity (Green Fluorophore) (AID 879); conditions: Galphai1/FITC-RGS12 GoLoco peptide, fluorescence polarization; series mostly up to 57.1 µM;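 further: 0% = labeled peptide with Gαi1 and full inhibition = labeled peptide alone without protein; negative values mean loss of peptide binding seen as reduced polarization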
Guanine nucleotide-binding protein G(i) subunit alpha-1 (Homo sapiens), sequence (P63096 whole entry, looked up): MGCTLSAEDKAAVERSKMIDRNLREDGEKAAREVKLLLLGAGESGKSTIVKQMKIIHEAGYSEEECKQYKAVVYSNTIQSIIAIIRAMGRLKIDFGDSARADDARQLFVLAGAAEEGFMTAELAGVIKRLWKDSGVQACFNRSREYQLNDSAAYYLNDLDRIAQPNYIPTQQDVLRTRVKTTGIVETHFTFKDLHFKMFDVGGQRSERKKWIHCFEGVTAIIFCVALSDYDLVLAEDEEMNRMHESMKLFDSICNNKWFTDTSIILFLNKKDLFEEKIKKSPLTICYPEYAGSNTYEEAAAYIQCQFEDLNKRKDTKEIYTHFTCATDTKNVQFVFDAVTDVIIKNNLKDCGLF
Outline: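 A drop in FITC polarization marked displacement of the FITC-tagged RGS12 GoLoco peptide (10 nM) from Gαi1 (50 nM). Compounds were incubated 10 min at room temperature in Tris pH 7.5 buffer containing 150 mM NaCl, 0.1 mM GDP and 0.05% NP40; unlabeled peptide titration served as control.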

[9] = target: Cytochrome P450 3A4 (Homo sapiens) (UniProt P08684); experiment: qHTS Assay for Activators of Cytochrome P450 3A4 (AID 885); conditions: recombinant CYP3A4, Luciferin-PPXE luminescence, 60 min; series mostly up to 57.1 µM; further: nearly all actives have a fitted effect of over 65% in size
Cytochrome P450 3A4 (Homo sapiens), sequence (P08684 whole entry, looked up): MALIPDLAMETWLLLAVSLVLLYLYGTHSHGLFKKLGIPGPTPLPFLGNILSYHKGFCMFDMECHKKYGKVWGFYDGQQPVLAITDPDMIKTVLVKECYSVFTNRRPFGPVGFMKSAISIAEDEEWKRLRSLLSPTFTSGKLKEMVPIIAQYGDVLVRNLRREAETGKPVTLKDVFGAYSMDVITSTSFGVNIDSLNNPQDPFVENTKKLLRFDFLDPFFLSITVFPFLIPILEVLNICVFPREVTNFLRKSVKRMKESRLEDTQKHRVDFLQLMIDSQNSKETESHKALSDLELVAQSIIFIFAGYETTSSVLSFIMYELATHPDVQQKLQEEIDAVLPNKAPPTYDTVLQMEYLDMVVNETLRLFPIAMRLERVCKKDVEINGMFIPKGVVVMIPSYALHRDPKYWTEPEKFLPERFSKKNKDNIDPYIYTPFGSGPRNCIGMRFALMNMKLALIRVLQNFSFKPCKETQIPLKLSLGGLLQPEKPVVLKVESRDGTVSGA
Outline: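 Using 20nM recombinant human CYP3A4 in potassium phosphate (200mM), substrate Luciferin-PPXE at 25uM, luminescent luciferin detection followed a 60-min RT NADPH reaction; data scaled to 57 uM ketoconazole.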

[10] = qHTS Assay for Identification of Small Molecule Agonists for Thrombopoietin (TPO) Signaling Pathway (AID 917); conditions: TPO signaling pathway reporter cells, agonist qHTS, stimulated with TPO at its EC50; series mostly up to 38.5 µM; further: on the % scale 0 is the no-effect control and ±100 the full control effect
Outline: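 Ba/F3 (mouse) + hTPO receptor + GpIIb-promoter luciferase; IL-3 withdrawn overnight; compound + 26 pM TPO (EC50), 24 hrs, 37 C, 5% CO2; Steadylite luminescence, 10 min RT.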

[11] = target: Muscarinic acetylcholine receptor M1 (Rattus norvegicus) (UniProt P08482); experiment: qHTS Assay for Antagonists of Acetylcholine Muscarinic M1 Receptor: Measurement of IP-One Response (AID 944); conditions: CHO-M1 cells, IP-One HTRF, antagonist mode; series mostly up to 46.1 µM; further: nearly all actives have a fitted effect of over 75% in size
Muscarinic acetylcholine receptor M1 (Rattus norvegicus), sequence (P08482 whole entry, looked up): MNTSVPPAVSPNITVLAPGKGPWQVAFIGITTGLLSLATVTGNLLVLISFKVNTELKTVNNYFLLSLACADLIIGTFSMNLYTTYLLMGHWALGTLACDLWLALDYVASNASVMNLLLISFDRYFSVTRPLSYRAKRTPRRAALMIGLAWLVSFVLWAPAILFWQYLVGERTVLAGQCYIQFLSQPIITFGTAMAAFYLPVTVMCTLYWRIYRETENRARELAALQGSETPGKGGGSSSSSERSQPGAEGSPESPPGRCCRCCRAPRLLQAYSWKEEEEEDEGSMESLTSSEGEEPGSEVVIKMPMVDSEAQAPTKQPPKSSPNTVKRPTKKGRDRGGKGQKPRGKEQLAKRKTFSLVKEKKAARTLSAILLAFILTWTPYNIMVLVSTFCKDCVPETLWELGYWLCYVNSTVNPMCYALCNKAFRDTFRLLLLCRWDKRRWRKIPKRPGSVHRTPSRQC
Outline: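 Antagonist mode with rat M1 receptor transfected into CHO cells. Compound is added first for 10 min, carbachol at its EC80 follows for 30 min, and lysis reagents then allow TR-FRET detection of accumulated IP1.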

[12] = target: Pyruvate kinase (Leishmania mexicana) (UniProt Q27686); experiment: qHTS Validation Assay for Inhibitors of Leishmania Mexicana Pyruvate Kinase (AID 945);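 further: 0% = DMSO only neutral control wells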; conditions: purified L. mexicana pyruvate kinase, enzyme activity, E451W mutant enzyme; series mostly up to 57.5 µM
Pyruvate kinase (Leishmania mexicana), sequence (Q27686 2-499 E452W): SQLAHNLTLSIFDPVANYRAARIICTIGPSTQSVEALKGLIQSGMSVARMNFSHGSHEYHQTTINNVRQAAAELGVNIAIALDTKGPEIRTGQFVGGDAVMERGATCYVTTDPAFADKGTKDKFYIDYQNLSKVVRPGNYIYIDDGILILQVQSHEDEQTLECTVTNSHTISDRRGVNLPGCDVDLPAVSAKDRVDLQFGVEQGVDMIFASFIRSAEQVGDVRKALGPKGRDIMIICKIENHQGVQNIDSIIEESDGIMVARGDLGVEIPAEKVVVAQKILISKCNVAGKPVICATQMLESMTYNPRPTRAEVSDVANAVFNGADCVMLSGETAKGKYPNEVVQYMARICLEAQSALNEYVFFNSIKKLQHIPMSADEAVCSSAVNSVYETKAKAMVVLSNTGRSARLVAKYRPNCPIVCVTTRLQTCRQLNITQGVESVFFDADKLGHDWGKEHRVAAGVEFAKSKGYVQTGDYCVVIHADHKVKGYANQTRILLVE
Outline: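 Substrate mix (0.5 mM PEP, 0.1 mM ADP, 7 mM MgCl2, 50 mM KCl, pH 7.2 imidazole) received compound by pin tool, then 0.2 nM LmPYK E451W. After 1 h at room temperature, PKLight was added and luminescence measured.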

[13] = target: Pyruvate kinase PKM (Homo sapiens) (UniProt P14618); experiment: qHTS Assay for Activators of Human Muscle Pyruvate Kinase (AID 954; active means well fitted curve in the direction sought with a large enough effect, not every such curve was filed as active;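 further: 0% = uninhibited enzyme and -100% = no enzyme or full thiadiazolimine inhibition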); conditions: purified human muscle pyruvate kinase, luciferase-coupled luminescence, 1 h; series mostly up to 57.5 µM
Pyruvate kinase PKM (Homo sapiens), sequence (P14618 whole entry, looked up): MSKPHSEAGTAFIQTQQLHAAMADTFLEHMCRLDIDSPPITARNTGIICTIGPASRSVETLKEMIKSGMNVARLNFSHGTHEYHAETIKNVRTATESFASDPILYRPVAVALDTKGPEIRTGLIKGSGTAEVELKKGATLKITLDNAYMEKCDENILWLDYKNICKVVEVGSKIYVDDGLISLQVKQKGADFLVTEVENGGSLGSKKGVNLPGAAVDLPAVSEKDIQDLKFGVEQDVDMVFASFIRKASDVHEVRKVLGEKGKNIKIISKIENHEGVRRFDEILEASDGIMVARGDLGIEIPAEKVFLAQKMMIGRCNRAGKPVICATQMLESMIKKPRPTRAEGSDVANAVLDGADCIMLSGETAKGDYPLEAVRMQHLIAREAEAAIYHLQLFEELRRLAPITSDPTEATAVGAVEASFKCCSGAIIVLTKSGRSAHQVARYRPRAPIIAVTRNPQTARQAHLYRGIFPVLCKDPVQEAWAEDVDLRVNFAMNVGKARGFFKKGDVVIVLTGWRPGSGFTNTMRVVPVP
Outline: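 Screening used highly purified human pyruvate kinase M2 under submaximal activity, with PEP at its Km and ADP below Km. After an hour at room temperature, ATP was read by luciferase luminescence.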

[14] = target: alpha-glucosidase (Oryza sativa, rice) (UniProt Q653V4); experiment: Counterscreen for Glucocerebrosidase Inhibitors: qHTS Assay for Rice alpha-Glucosidase at pH 5.0 (AID 997); conditions: rice alpha-glucosidase enzyme activity; series mostly up to 76.9 µM;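 further: 0% = full activity with enzyme and -100% = basal without enzyme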
Outline: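 Endpoint fluorogenic assay at pH 5.0: compounds (0.7 nM to 77 uM) titrated against 4 nM rice enzyme and 400 uM 4-MU-alpha-glucoside for 20 min at room temperature; NaOH/glycine stop, read ex 365/em 440 nm, Hill-fitted AC50.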

[15] = Validation of Assay for Modulators of Lamin A Splicing (AID 1459; active means well fitted curve in the direction sought with a large enough effect in the signal ratio; the % refers to the signal ratio;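 further: cells exposed to compound for two days before reading; 0% is about no effect; ratio rise marks activators and ratio drop marks inhibitors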); conditions: Lamin A splicing dual RFP/GFP fluorescence reporter; series mostly up to 9.22 µM
Outline: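 Readout: ratio of GFP (500-530 nm) to RFP (575-640 nm) total object intensity by 488 nm laser-scanning cytometry after 48 hrs. Cells were HeLa S3 clones carrying lamin A-EGFP minigene plus DsRed2 viability reporter; vehicle 0.5% DMSO final.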

[16] = target: DNA repair nuclease/redox regulator APEX1 (Homo sapiens) (UniProt P27695); experiment: qHTS Validation Assay for Inhibitors of the Human Apurinic/apyrimidinic Endonuclease 1 (APE1) (AID 1705); conditions: purified APE1 endonuclease activity, fluorescence, titration; series mostly up to 57.1 µM
DNA repair nuclease/redox regulator APEX1 (Homo sapiens), sequence (P27695 whole entry, looked up): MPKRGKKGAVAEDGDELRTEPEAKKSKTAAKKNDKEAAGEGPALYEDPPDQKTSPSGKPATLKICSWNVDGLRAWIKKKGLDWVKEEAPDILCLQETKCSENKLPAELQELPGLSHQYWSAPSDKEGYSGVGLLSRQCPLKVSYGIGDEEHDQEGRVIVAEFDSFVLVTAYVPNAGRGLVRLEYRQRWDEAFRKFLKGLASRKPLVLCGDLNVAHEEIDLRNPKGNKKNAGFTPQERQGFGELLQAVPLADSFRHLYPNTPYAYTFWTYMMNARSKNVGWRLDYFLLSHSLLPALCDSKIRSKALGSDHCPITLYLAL
Outline: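 Read-out: TAMRA fluorescence (525 nm ex, 598 nm em) from cleavage of a quenched THF abasic-site duplex, 50 nM final; activity taken as intensity change between third and first of three reads 60 s apart.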

[17] = Counterscreen for APE1 Inhibitors: Fluorescent Dye Displacement Validation Assay (AID 1707); conditions: fluorescent dye displacement from DNA; series mostly up to 57.1 µM;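 further: plate controls were ThO with dsDNA and no compound for no effect and ThO without dsDNA for full effect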
Outline: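 Loss of Thiazole Orange fluorescence marks promiscuous DNA binders. The dye (250 nM) is mixed with 50 nM abasic-site dsDNA in pH7.5 Tris buffer containing MgCl2, then compounds are added and emission is read once.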

[18] = target: Endonuclease 4 (Escherichia coli (strain K12)) (UniProt P0A6C1); experiment: Counterscreen for APE1 Inhibitors: qHTS Validation Assay for Inhibitors of Endonuclease IV (AID 1708); further: on the % scale 0 is the no-effect control and ±100 the full control effect; conditions: E. coli endonuclease IV, DNA cleavage fluorescence; series mostly up to 57.1 µM
Outline: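 Enzyme (2 nM) + compound, 15 min RT; add 50 nM TAMRA/BHQ-2 THF-site dsDNA; kinetic read ex525/em598, 3 reads/60 s; activity = read 3 − read 1. Buffer Tris pH 7.5, 50 mM NaCl, 2 mM MgCl2, DTT, Tween-20.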

[19] = qHTS for differential inhibitors of proliferation of Plasmodium falciparum line 7G8 (AID 1815); conditions: Plasmodium falciparum 7G8 proliferation inhibition; series mostly up to 28.7 µM;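 further: potency means the concentration at half of the fitted maximal effect; parasite growth measured after three days of incubation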

COC(=O)c1c(-c2cc(OC)c(OC)c(OC)c2)c2ccnc(OCc3ncccn3)c2c(=O)n1Cc1ccnc(C)c1
active: Potency [19] 3.98 µM
inactive: activity change, negative = inhibition [1] -4.4% | activity change, negative = inhibition [2] 4.39% | activity, negative = inhibition [3] -8.52% | Potency [4] > 46 µM | Potency [5] > 46 µM | Potency [6] | Potency [7] | outcome [8] | Potency [9] | Potency [10] | Potency [11] | Potency [12] | outcome [13] | outcome [14] | outcome [15] | Potency [16] | Potency [17] | Potency [18]
